Data published in the supplement of paper PMC10849652.
The full data set covers some 7,900 targets. This sample favours those with a hit. About 0.6% of all pairs of compound and target were hits. Unmarked numbers belong to inactive results.

Assays:
Assay in all cases: log2 fold change, soluble protein after heating vs DMSO (PISA); higher = thermal stabilisation; K562 cells, 10 uM, 30 min; active = over 0.2 and 3.5 SD of the protein, either way, in both replicates (recomputed)
bafetinib = compound: Cc1ccc(NC(=O)c2ccc(CN3CC[C@H](N(C)C)C3)c(C(F)(F)F)c2)cc1Nc1nccc(-c2cncnc2)n1 [bafetinib]
Outline: (§1)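 K562 cells at 2×10^6 cells/mL were exposed to 10 μM compound for 30 min, then aliquots were heated for 3 min across 48°C-58°C, pooled, and extracted in PBS containing 0.5% NP-40 at 4°C. The supernatant after 21,000xg for 90 min was taken as soluble protein and measured by TMTpro 16plex LC-MS/MS with channel sums equalised. Thermal stability is reported relative to control samples, with values from duplicates. Fold changes are given on a log2 scale.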

[1] = compound: Cc1cccc(CC(=O)N2CCc3c2ccc(-c2cn(C)c4ncnc(N)c24)c3F)n1
Outline: as §1

nilotinib = compound: Cc1cn(-c2cc(NC(=O)c3ccc(C)c(Nc4nccc(-c5cccnc5)n4)c3)cc(C(F)(F)F)c2)cn1 [nilotinib]
Outline: as §1

[2] = compound: Cc1nc(Nc2n[nH]c3c2CN(C(=O)N[C@H](CN(C)C)c2ccccc2)C3(C)C)c2sccc2n1
Outline: as §1

dasatinib = compound: Cc1nc(Nc2ncc(C(=O)Nc3c(C)cccc3Cl)s2)cc(N2CCN(CCO)CC2)n1 [dasatinib]
Outline: as §1

[3] = compound: Cc1ncc(-c2ccnc(Nc3ccc(S(C)(=O)=O)cc3)n2)n1C(C)C
Outline: as §1

[4] = compound: Cn1cc(-c2ccc3c(c2)CCN3C(=O)Cc2cccc(C(F)(F)F)c2)c2c(N)ncnc21
Outline: as §1

[5] = compound: Cn1cc(-c2ccc3nnc(C(F)(F)c4ccc5ncccc5c4)n3n2)cn1
Outline: as §1

tipifarnib = compound: Cn1cncc1[C@@](N)(c1ccc(Cl)cc1)c1ccc2c(c1)c(-c1cccc(Cl)c1)cc(=O)n2C [tipifarnib]
Outline: as §1

mubritinib = compound: FC(F)(F)c1ccc(/C=C/c2nc(COc3ccc(CCCCn4ccnn4)cc3)co2)cc1 [mubritinib]
Outline: as §1

Sequence of UniProt P60520 (P60520 whole entry, looked up): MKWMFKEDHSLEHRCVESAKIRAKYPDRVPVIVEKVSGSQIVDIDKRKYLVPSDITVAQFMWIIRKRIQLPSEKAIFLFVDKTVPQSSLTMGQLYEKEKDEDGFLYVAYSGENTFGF
Sequence of UniProt Q9Y613 (Q9Y613 whole entry, looked up): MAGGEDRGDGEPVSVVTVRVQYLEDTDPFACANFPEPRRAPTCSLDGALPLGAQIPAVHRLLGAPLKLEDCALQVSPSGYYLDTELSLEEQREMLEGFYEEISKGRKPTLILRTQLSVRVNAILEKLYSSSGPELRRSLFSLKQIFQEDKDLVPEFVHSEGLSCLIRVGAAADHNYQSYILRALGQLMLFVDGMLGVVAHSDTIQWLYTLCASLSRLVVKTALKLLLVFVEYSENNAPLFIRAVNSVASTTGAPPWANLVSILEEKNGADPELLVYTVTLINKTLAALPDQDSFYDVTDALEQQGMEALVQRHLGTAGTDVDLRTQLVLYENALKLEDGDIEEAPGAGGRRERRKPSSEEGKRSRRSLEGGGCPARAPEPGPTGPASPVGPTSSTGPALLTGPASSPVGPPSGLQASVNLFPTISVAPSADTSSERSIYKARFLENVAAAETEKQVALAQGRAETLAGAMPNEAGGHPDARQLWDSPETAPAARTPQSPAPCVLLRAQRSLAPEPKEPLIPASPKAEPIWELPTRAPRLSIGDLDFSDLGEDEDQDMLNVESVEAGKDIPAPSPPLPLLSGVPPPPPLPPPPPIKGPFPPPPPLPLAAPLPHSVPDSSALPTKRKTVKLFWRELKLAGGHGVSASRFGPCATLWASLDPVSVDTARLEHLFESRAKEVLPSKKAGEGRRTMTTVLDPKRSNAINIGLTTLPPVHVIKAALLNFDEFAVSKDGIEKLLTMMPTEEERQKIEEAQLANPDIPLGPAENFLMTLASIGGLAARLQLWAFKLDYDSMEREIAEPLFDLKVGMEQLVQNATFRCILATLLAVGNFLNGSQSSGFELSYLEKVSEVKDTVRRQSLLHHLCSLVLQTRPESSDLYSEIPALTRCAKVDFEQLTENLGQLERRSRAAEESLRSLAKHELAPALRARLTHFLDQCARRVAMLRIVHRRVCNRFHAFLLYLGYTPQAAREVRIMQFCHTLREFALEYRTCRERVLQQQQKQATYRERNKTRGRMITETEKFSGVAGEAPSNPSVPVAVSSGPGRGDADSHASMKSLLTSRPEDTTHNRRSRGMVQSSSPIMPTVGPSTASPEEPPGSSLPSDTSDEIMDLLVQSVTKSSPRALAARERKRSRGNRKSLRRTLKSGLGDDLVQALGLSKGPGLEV
Sequence of UniProt P00390 (P00390 whole entry, looked up): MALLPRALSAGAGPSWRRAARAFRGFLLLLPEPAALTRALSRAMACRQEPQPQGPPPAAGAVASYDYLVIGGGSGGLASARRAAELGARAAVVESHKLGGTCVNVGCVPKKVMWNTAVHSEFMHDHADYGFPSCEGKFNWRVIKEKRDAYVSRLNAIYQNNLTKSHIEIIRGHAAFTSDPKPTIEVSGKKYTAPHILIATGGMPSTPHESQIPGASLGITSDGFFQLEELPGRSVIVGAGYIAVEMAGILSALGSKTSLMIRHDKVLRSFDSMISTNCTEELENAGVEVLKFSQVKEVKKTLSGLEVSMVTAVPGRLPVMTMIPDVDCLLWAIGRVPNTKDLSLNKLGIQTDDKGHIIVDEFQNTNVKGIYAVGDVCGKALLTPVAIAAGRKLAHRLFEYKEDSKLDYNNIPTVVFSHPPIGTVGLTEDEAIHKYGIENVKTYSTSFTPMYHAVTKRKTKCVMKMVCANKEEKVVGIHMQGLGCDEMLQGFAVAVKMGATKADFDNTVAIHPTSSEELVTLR
Sequence of UniProt P69905 (P69905 whole entry, looked up): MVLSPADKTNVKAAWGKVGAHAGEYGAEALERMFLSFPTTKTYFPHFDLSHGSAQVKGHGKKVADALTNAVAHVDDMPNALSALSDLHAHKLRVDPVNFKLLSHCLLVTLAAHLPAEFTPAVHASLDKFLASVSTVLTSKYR
Sequence of UniProt Q6Y7W6 (Q6Y7W6 whole entry, looked up): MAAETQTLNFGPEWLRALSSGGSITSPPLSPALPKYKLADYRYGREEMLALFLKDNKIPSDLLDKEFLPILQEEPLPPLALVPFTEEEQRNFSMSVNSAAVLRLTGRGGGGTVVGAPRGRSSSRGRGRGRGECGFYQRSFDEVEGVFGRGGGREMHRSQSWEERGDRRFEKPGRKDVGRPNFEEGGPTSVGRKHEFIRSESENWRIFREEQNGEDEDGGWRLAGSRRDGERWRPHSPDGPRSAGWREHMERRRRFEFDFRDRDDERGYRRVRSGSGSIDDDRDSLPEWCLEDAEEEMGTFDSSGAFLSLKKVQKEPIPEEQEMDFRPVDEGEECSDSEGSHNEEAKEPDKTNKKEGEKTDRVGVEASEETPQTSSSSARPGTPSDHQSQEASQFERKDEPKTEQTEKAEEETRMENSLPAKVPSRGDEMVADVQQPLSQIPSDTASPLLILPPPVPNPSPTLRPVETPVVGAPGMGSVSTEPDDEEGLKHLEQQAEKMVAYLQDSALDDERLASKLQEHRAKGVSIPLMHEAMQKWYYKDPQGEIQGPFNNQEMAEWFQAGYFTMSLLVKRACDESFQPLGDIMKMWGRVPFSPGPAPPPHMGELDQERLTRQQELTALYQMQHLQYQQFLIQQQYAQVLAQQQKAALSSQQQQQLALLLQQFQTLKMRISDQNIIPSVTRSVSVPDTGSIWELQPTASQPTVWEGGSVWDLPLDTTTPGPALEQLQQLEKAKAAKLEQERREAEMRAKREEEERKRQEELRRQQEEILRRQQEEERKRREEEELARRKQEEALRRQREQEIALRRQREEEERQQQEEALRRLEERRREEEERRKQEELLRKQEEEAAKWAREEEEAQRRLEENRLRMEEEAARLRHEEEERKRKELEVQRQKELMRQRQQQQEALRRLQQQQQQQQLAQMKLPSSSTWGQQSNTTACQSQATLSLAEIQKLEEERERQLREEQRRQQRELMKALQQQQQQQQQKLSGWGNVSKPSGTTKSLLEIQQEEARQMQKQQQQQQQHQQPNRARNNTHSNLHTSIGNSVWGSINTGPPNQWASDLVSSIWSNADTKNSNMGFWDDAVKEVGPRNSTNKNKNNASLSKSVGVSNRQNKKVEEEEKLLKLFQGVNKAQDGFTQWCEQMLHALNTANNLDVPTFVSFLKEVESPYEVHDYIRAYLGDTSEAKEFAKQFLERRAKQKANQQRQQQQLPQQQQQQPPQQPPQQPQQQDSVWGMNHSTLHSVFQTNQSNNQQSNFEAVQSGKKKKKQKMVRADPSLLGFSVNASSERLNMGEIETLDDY
Sequence of UniProt P13807 (P13807 whole entry, looked up): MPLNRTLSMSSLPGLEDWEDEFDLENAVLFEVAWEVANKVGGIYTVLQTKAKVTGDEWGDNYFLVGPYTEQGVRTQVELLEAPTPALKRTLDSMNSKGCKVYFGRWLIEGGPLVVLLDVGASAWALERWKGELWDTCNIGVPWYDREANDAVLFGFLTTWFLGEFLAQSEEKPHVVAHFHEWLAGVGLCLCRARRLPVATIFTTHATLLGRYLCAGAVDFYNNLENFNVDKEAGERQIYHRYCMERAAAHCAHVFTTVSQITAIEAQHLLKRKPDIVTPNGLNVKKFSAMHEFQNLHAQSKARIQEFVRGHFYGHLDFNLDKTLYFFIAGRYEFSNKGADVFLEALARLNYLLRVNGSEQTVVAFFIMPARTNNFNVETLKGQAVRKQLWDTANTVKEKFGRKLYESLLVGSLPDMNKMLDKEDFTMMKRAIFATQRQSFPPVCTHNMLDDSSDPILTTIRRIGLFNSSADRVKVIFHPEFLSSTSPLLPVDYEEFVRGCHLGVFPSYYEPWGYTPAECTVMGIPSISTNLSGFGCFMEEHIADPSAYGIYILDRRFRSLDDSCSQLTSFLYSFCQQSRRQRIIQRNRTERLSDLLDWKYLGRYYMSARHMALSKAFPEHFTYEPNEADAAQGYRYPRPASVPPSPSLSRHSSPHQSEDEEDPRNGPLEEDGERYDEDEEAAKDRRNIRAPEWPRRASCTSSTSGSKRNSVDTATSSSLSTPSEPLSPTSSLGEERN
Sequence of UniProt P49840 (P49840 whole entry, looked up): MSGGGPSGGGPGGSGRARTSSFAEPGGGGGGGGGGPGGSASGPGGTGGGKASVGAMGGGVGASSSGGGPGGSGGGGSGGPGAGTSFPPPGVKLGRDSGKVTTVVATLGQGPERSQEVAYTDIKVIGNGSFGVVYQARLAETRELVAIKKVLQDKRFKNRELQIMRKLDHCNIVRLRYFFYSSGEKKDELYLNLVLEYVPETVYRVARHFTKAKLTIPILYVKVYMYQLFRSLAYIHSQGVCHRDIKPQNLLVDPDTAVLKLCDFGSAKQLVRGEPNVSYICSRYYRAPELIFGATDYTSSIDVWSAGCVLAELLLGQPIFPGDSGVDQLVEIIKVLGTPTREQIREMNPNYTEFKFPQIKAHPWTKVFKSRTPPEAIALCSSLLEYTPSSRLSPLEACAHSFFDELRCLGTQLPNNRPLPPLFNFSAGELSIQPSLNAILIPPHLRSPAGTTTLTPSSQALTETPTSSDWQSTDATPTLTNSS
Sequence of UniProt O00458 (O00458 whole entry, looked up): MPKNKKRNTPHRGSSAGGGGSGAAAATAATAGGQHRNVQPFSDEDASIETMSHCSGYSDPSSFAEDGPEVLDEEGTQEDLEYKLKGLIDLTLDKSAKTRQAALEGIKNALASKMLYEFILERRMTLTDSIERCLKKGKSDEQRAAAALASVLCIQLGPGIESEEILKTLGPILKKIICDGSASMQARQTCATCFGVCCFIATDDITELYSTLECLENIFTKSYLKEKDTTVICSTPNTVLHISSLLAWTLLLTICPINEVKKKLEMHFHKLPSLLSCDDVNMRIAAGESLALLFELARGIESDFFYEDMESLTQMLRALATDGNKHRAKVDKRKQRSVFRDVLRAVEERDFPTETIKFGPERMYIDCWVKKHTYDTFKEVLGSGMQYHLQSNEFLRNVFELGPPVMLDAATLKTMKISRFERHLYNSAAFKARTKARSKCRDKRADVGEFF

Target	log2 fold change (bafetinib)	log2 fold change [1]	log2 fold change (nilotinib)	log2 fold change [2]	log2 fold change (dasatinib)	log2 fold change [3]	log2 fold change [4]	log2 fold change [5]	log2 fold change (tipifarnib)	log2 fold change (mubritinib)
GIGYF2 (UniProt Q6Y7W6)	-0.076	0.045	-0.161	-0.105	-0.22	-0.023	0.054	-0.025	-0.119	-0.03
HBA1 (UniProt P69905)	-0.013	0.138	0.029	0.017	0.044	0.01	0.156	0.345 (active)	-0.084	0.024
FDPS (UniProt P14324)	0.057	0.204	-0.156	0.035	-0.392	-0.027	0.209	0.441	-0.258	0.39
IDH3A (UniProt P50213)	-0.016	0.021	-0.027	-0.006	-0.005	-0.024	0.045	0.021	-0.001	0.06
HRAS (UniProt P01112)	-0.033	0.063	0.109	0.024	0	0.003	0.041	-0.007	0.006	0.033
FARS2 (UniProt O95363)	-0.058	0.064	-0.126	0.079	-0.058	-0.097	0.039	0.039	0.018	-0.168
GTF2E1 (UniProt P29083)	0.014	0.037	-0.112	-0.168	-0.173	-0.032	0.02	0.093	-0.13	0.05
FBXO6 (UniProt Q9NRD1)	0.442 (active)	0.015	-0.118	-0.004	-0.202	0.044	0.047	-0.021	-0.021	-0.038
GSK3A (UniProt P49840)	-0.052	-0.027	-0.01	0.308 (active)	-0.024	0.383 (active)	-0.004	0.011	-0.033	0.038
GSR (UniProt P00390)	-0.031	0	-0.025	0.02	0.02	0	0.002	0.022	-0.058	0.024
GCLM (UniProt P48507)	0.016	0.072	-0.101	-0.015	-0.095	0.019	0.042	-0.051	-0.133	0.023
IFT80 isoform 3 (UniProt Q9P2H3)	-0.127	0.077	-0.059	-0.02	-0.148	0.114	0.036	0.039	-0.07	0.17
HBZ (UniProt P02008)	-0.013	0.037	0.018	0.011	0.073	-0.008	0.137	0.282	-0.183	0.049
GYS1 (UniProt P13807)	0.107	0.011	0.237	-0.18	0.172	-0.036	-0.266	-0.139	0.147	0.001
IFRD1 (UniProt O00458)	0.118	-0.031	0.165	0.056	0.071	0.202	-0.011	-0.005	0.001	0.1
IDI1 isoform 2 (UniProt Q13907)	-0.019	-0.038	0.049	0.022	0.002	-0.01	0.096	-0.012	0.018	0.054
H2AFX (UniProt P16104)	0.103	-0.198	-0.041	-0.025	0.283	-0.012	-0.439	-0.146	0.074	-0.111
GNL1 (UniProt P36915)	-0.02	0.019	-0.024	0.05	-0.084	0.054	0.047	-0.03	-0.152	0.009
HIP1 (UniProt O00291)	-0.079	-0.069	-0.038	0.063	0.004	-0.079	-0.009	-0.002	-0.099	0.077
GLYR1 (UniProt Q49A26)	0.109	-0.015	0.082	0.068	0.067	-0.004	-0.004	-0.01	0.054	0.024
HMG20A (UniProt Q9NP66)	-0.012	-0.05	-0.046	-0.02	0.052	-0.012	-0.05	-0.224	0.064	-0.021
FHOD1 (UniProt Q9Y613)	-0.187	-0.005	-0.089	-0.109	0.044	-0.043	-0.238	-0.089	0.041	-0.218
GABARAPL2 (UniProt P60520)	-0.168	0.096	-0.015	-0.028	-0.014	-0.004	0.046	0.279	-0.003	0.03
HDAC2 (UniProt Q92769)	0.137	-0.046	-0.01	0.009	0.007	-0.002	-0.01	-0.001	0.027	0.015
HEXB (UniProt P07686)	-0.468 (active)	-0.04	0.002	0.032	0.039	-0.024	0.021	0.01	0.026	0.008
FUBP3 (UniProt Q96I24)	-0.035	0.009	-0.051	0.035	-0.024	0.167	-0.059	-0.045	0.014	-0.052
FKBP3 (UniProt Q00688)	0.014	-0.03	0.028	0.041	-0.003	0.029	-0.006	0.021	-0.01	0.017
GUSB (UniProt P08236)	0.016	-0.013	0.218	-0.115	0.053	0.117	-0.059	-0.007	0.16	-0.136
GPD1 (UniProt P21695)	-0.171	-0.123	-0.104	0.054	0.061	-0.017	0.238	0.163	0.057	0.045
GLS (UniProt O94925)	-0.021	0.025	-0.095	-0.069	-0.154	0.009	-0.081	0.003	-0.071	-0.285
